# Assay results from PubChem BioAssay (NCI).
# Compounds without any hit were thinned out: in the full panel of roughly 79,000, 15% have a hit. The source made the active and inactive calls. Rule as the data show it: active = growth inhibition above about 70%; inactive = the rest.
# Assay: NCI Yeast Anticancer Drug Screen. Data for the sgs1 mgt1 strain (AID 161);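 also: 0% = growth of cultures given vehicle only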
# Conditions: S. cerevisiae sgs1 mgt1 strain, at 50.0 µM, hits give high values
# Outline: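 This yeast growth screen uses a strain with defined DNA-repair lesions; compound-treated growth is compared with vehicle-treated growth.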
row,SMILES,growth inhibition
1,CCNc1ccc([N+](=O)[O-])cc1[N+](=O)[O-],7.45% (inactive)
2,COc1cc(N=Nc2ccc([N+](=O)[O-])cc2)c([OH+]C)cc1[N+]#N.COc1cc(N=Nc2ccc([N+](=O)[O-])cc2)c([OH+]C)cc1[N+]#N.[Cl][Zn][Cl],-2.1% (inactive)
3,O=C(Nc1cc(Cl)c(Cl)cc1Cl)C(=O)C1C(=O)NC(=S)NC1=O,-9% (inactive)
4,COS(=O)(=O)c1ccc(C)cc1,-8.2% (inactive)
5,COc1ccc(C(CC(=O)O)CC(=O)N(CCCl)CCCl)cc1C (centres undefined),17% (inactive)
6,CC(C)(C)N1OC1c1cccc(Cl)c1 (centres undefined),10.8% (inactive)
7,CCCCCCCCCCC(O)[C@H]1CCC(C2CC[C@H]([C@H](O)CCCCCCCCCCC(O)CC3=CC(C)OC3=O)O2)O1 (some centres undefined),-13.3% (inactive)
8,Nc1ccc(CCc2ccc(S(=O)(=O)F)cc2)cc1,98.3% (active)
9,O=[N+]([O-])c1cccc([As](=O)(O)c2ccc(O)c([N+](=O)[O-])c2)c1,15.1% (inactive)

# Assay: NCI Yeast Anticancer Drug Screen. Data for the cln2 rad14 strain (AID 165);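 also: 0% = growth equal to vehicle treated cultures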
# Conditions: S. cerevisiae cln2 rad14 strain, at 50.0 µM, hits give high values
# Outline: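 Strain: cln2 rad14 yeast, altered in cell cycle control and DNA damage repair. Read-out: growth inhibition vs vehicle.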
row,SMILES,growth inhibition
1,O=P(Oc1ccccc1)(Oc1ccccc1)C(O)c1ccccc1 (centres undefined),0.65% (inactive)
2,CNC(=O)C(Cl)Cl,0.95% (inactive)
3,CCOC(=O)CC(Br)C(=O)CBr (centres undefined),-17.8% (inactive)
4,CC(C)C1NC(C(C)C)N2C(C(C)C)N12 (centres undefined),-24.5% (inactive)
5,O=[C-]C(F)(F)F.[C-]#[O+].[C-]#[O+].[C-]#[O+].[Mo].[c-]1[c-][c-][cH-][c-]1,25.9% (inactive)
6,COc1ccc2ccc([Se]c3ccc4ccc(OC)cc4c3)cc2c1,4.45% (inactive)
7,Nc1cccc2c1Cc1cc([N+](=O)[O-])ccc1-2,-14.4% (inactive)
8,CN(C)CCNC(=O)c1ccc(N(CCCl)CCCl)c([N+](=O)[O-])c1[N+](=O)[O-],17.6% (inactive)
9,O=S(=O)(O)C(Br)(Br)Br,-26.9% (inactive)
10,FC(F)(F)C(OP(OC(C(F)(F)F)C(F)(F)F)OC(C(F)(F)F)C(F)(F)F)C(F)(F)F,1.55% (inactive)
11,CCCCCCCCCCCCCCCC(=O)[O][Hg][c]1ccccc1,98.1% (active)
12,O=[N+]([O-])c1ccc(OCc2ccc(S(=O)(=O)F)cc2Cl)c(Cl)c1,20.6% (inactive)
13,Oc1ccc(Nc2ncnc3nc[nH]c23)cc1CN(CCCl)CCCl,-45.4% (inactive)
14,CCOC(=O)C[S][Sn]([Cl])([Cl])[S]CC(=O)OCC,-32% (inactive)
15,CCCn1cc2c3c(cccc31)[C@H]1C[C@@H](C)CN(C)[C@@H]1C2,45.1% (inactive)
16,CC(C)c1cccc(C(C)C)c1NC(=O)/C(CC(=O)CC(c1ccccc1)c1c(O)c2ccccc2oc1=O)=N/O (centres undefined),-32.1% (inactive)
17,O=C(Nc1ccc(S(=O)(=O)F)cc1)/C(=C\c1ccc([N+](=O)[O-])cc1)c1cccc(Cl)c1,31.4% (inactive)
18,O=C(Nc1c(O)[nH]c(=S)[nH]c1=O)c1ccco1,-4.35% (inactive)
19,Cc1cc(S(=O)(=O)F)ccc1NC(=O)NCc1ccc([N+](=O)[O-])cc1,-1.95% (inactive)
20,N#CC[CH2][Sn]([I])([c]1ccccc1)[c]1ccccc1,98.5% (active)

row,SMILES,growth inhibition
1,CCOP(=O)(O)OCC.[Y],-16.8% (inactive)
2,C1CCN2CC3CONC3C2C1 (centres undefined),13.7% (inactive)
3,CCOP(=O)(OCC)/C(C#N)=C/C=C/c1ccco1,4.2% (inactive)
4,CCOP(=S)(OCC)S/C(C(=O)NC)=C(/C)O,65.1% (inactive)
5,O=C1NN2CCCN=C2c2cnccc21,-34.6% (inactive)
6,COc1cc(O)c2c(O)c3c(=O)cc(C)oc3cc2c1,12.6% (inactive)
7,COC1C(O)CC(OC2CC(Oc3cc4cc5c(c(O)c4c(O)c3C)C(=O)[C@@H](OC3CC(OC4CC(OC6CC(C)(O)C(OC(C)=O)C(C)O6)C(O)C(C)O4)C(O)C(C)O3)[C@H]([C@H](OC)C(=O)[C@@H](O)[C@@H](C)O)C5)OC(C)C2OC(C)=O)OC1C (some centres undefined),60.2% (inactive)
8,Cc1cccc2c1[se]c1ccccc12,4.45% (inactive)
9,O=N[O-].[Co].[NH-]CC[NH-].[NH-]CC[NH-].[NH2-],4.95% (inactive)
10,CN1C(=O)c2ccccc2NC(=O)C12O[C@@H]2c1ccccc1 (some centres undefined),14.3% (inactive)
11,CCC(C)(C)C(=O)Nc1cccc(OC(=O)NC)c1,-3.35% (inactive)
12,CCNc1ccc([N+](=O)[O-])cc1[N+](=O)[O-],4.5% (inactive)
13,COc1cc(N=Nc2ccc([N+](=O)[O-])cc2)c([OH+]C)cc1[N+]#N.COc1cc(N=Nc2ccc([N+](=O)[O-])cc2)c([OH+]C)cc1[N+]#N.[Cl][Zn][Cl],-3.15% (inactive)
14,O=C(Nc1cc(Cl)c(Cl)cc1Cl)C(=O)C1C(=O)NC(=S)NC1=O,9.75% (inactive)
15,COS(=O)(=O)c1ccc(C)cc1,12.7% (inactive)
16,COc1ccc(C(CC(=O)O)CC(=O)N(CCCl)CCCl)cc1C (centres undefined),27.1% (inactive)
17,CC(C)(C)N1OC1c1cccc(Cl)c1 (centres undefined),11.9% (inactive)
18,CCCCCCCCCCC(O)[C@H]1CCC(C2CC[C@H]([C@H](O)CCCCCCCCCCC(O)CC3=CC(C)OC3=O)O2)O1 (some centres undefined),-10.7% (inactive)
19,Nc1ccc(CCc2ccc(S(=O)(=O)F)cc2)cc1,92.8% (active)
20,O=[N+]([O-])c1cccc([As](=O)(O)c2ccc(O)c([N+](=O)[O-])c2)c1,-4.3% (inactive)
